# PubChem BioAssay (NCI)
# Compounds without any hit were thinned out: in the full panel of roughly 83,000, 20% have a hit.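 Single-dose data. Exposure time 48 hours. Values below 10 considered active.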 Unmarked numbers belong to inactive results. The source made the active and inactive calls.
# How the values were obtained:
# Test in all cases: NCI-60 one-dose screen, 48 h (100 = growth as untreated, 0 = no growth, -100 = all killed)
# Conditions in all cases: 10 µM unless noted
# [1] = test system: HCT-15 colon
# [2] = test system: HT29 colon
# [3] = test system: SNB-75 CNS
# [4] = test system: SNB-19 CNS
# [5] = test system: U251 CNS
# [6] = test system: PC-3 prostate
# [7] = test system: SK-MEL-5 melanoma
# [8] = test system: UACC-62 melanoma
# [9] = test system: LOX IMVI melanoma
# [10] = test system: SK-MEL-28 melanoma
# [11] = test system: SK-MEL-2 melanoma
# [12] = test system: EKVX NSCLC
# [13] = test system: SN12C renal
# [14] = test system: UO-31 renal
# [15] = test system: TK-10 renal
# [16] = test system: ACHN renal
# [17] = test system: CAKI-1 renal
# [18] = test system: CCRF-CEM leukemia
# [19] = test system: MOLT-4 leukemia
# [20] = test system: A498 renal
Compound,growth [1],growth [2],growth [3],growth [4],growth [5],growth [6],growth [7],growth [8],growth [9],growth [10],growth [11],growth [12],growth [13],growth [14],growth [15],growth [16],growth [17],growth [18],growth [19],growth [20]
O=C(NC1CC1)c1cc2n(n1)CC(c1ccccc1)N2 (stereo not drawn),95.3%,107%,91.2%,100%,102%,98.8%,99.4%,88.4%,98.3%,107%,99.9%,83.7%,102%,95.8%,102%,106%,91.4%,108%,109%,
COc1cc(/C=N/NC(=O)c2cnn3c2NC(c2ccccc2)C3)ccc1OC1CCCC1 (stereo not drawn),24.6%,11.8%,-13.7% (active),39.1%,33%,10.1%,25.6%,23.8%,21.7%,40.3%,18.6%,44.9%,46.1%,33.1%,60.2%,35.6%,32.2%,24.3%,,
CCOC(=O)c1cnn(CC(O)c2ccc(F)cc2)c1NC(=O)Nc1ccccc1F (stereo not drawn),103%,117%,82.2%,98.3%,97.8%,81.5%,75.9%,73.8%,101%,101%,111%,101%,106%,71.5%,103%,98.3%,83.7%,96.9%,91.8%,
NC(=O)c1cccc(-n2ccc3cc(NC(=O)Nc4ccc(Cl)c(Cl)c4)ccc32)n1,59.7%,60.9%,68.5%,86.3%,66.7%,73.3%,74.1%,83.2%,81.9%,88.1%,88.3%,68.3%,86.8%,95.5%,80.7%,74.5%,57.6%,59.2%,50.7%,
CC1SC(c2cccc(Oc3ccccc3)c2)N(CCc2cccs2)C1=O (stereo not drawn),-16.3% (active),-24.7% (active),-11.7% (active),11.9%,-25.7% (active),2.18% (active),-100% (active),-71.1% (active),-100% (active),-57% (active),-75.7% (active),-24.1% (active),-86.3% (active),-17.7% (active),-16.2% (active),-12.8% (active),-37.4% (active),,-2.19% (active),-56.6% (active)
O=C(NCc1ccc(F)cc1)C1CN(c2ccc(Cl)cc2)N(c2ccc(Cl)cc2)C1=O (stereo not drawn),45.1%,25.6%,36.7%,78.1%,56.6%,61.9%,52.9%,42%,72.3%,74.9%,64.6%,74.8%,83%,51%,100%,75.6%,57.6%,61.8%,37.1%,39.8%
COC(=O)c1c2c(c(C)[n+]([O-])c1C)C(=O)C(NCc1ccc(O)cc1)=CC2=O,-43.4% (active),3.68% (active),-29.5% (active),-28.5% (active),-0.0674% (active),7.51% (active),-99.7% (active),-73.8% (active),-89.6% (active),-3.61% (active),-12.5% (active),-34.5% (active),-89.9% (active),6.95% (active),74.1%,8.06% (active),7.36% (active),6.08% (active),-1.35% (active),
CCCCCCCC/C=C\CCCCCCCCOc1cccc(CC(=O)NCC[N+](C)(C)C)c1,91.7%,48.3%,59.1%,60.1%,46.2%,36.4%,90.8%,80.8%,89%,99.6%,106%,92.6%,69.7%,92.6%,68.6%,93.4%,71.2%,78%,92.9%,
O=C1CCC(N2C(=O)c3cccc(NCCOCCOCCNC(=O)c4cc5c(o4)C(=O)c4ccccc4C5=O)c3C2=O)C(=O)N1 (stereo not drawn),55.1%,-16.8% (active),-98.2% (active),-24.3% (active),-42% (active),6.46% (active),-98.2% (active),-81.8% (active),-74.1% (active),-38.7% (active),-27.8% (active),55.9%,-90.6% (active),51%,36.1%,41.9%,22%,14.5%,,
O=c1oc2ccccc2cc1-c1csc(N/N=C/c2cc3ccccc3nc2Cl)n1,101%,100%,96.7%,96.1%,97.2%,95%,98.4%,91.8%,101%,102%,106%,96.1%,90.6%,91%,116%,101%,87.5%,111%,,
CCCCc1ccc(C(O)(CCN2CC3CCC(CC3)C2)c2ccccc2)cc1 (stereo not drawn),65.7%,68.8%,116%,108%,83.3%,94.3%,101%,108%,103%,102%,98%,87.4%,95.7%,65.3%,104%,94.5%,92.6%,,80.9%,77%
CCCCOC(=O)C1OC(Oc2ccc3c(C)cc(=O)oc3c2)[C@@H](OC(C)=O)C(OC(C)=O)C1OC(C)=O (stereo partly drawn),99.2%,104%,86.3%,99.1%,100%,104%,101%,97%,94.5%,108%,103%,89.5%,99.6%,87.1%,99.2%,101%,94.1%,94.1%,107%,
COc1ccc(OC2=CC(=O)c3ccc(C)nc3C2=O)cc1,76.1%,102%,53.4%,87.7%,96.4%,85.2%,83.5%,83.6%,75.6%,93.5%,99.5%,96.5%,88.3%,92.3%,112%,51.4%,82.5%,18.5%,66.5%,
COc1ccc(-c2[nH]ncc2Nc2cc(OC)c(OC)c(OC)c2)cc1,32.2%,26.2%,44.6%,34.6%,31.1%,33.6%,-11.3% (active),27.4%,46.1%,67.2%,66.4%,49.4%,45.4%,46.8%,62%,55.7%,36.1%,39.9%,72.6%,48.7%
O=C(N/N=C(\CS(=O)(=O)c1ccccc1)c1cc2ccccc2oc1=O)c1ccccc1,107%,108%,93.2%,99.8%,96.3%,98.3%,105%,97.9%,96.6%,107%,115%,101%,101%,94%,119%,101%,96.4%,106%,115%,
CCCCc1ccc(NC(=O)C(F)(F)F)cc1,105%,99.8%,102%,106%,97.4%,101%,106%,99.9%,95.5%,112%,99%,120%,98.3%,83.8%,95.4%,102%,105%,,74.9%,84.1%
